Reference: paper PMC7862700, “An all-to-all approach to the identification of sequence-specific readers for epigenetic DNA modifications on cytosine”

What was measured:
Assay in all cases: DAPPL (digital affinity profiling via proximity ligation, sequencing); 10 mM Tris-HCl pH 7.5, 50 mM NaCl, 1 mM DTT, 4% glycerol, room temperature, 30 min; GST-TFs on glutathione beads, 16-mer random dsDNA library, 0.1% formaldehyde crosslink after washing; high values mean tight binding
Conditions in all cases: protein: recombinant; tags: N-terminal GST; dsDNA, one strand shown
ERF = molecular target: T1, ERF (Homo sapiens, UniProt P50548 1-548)
T1 sequence: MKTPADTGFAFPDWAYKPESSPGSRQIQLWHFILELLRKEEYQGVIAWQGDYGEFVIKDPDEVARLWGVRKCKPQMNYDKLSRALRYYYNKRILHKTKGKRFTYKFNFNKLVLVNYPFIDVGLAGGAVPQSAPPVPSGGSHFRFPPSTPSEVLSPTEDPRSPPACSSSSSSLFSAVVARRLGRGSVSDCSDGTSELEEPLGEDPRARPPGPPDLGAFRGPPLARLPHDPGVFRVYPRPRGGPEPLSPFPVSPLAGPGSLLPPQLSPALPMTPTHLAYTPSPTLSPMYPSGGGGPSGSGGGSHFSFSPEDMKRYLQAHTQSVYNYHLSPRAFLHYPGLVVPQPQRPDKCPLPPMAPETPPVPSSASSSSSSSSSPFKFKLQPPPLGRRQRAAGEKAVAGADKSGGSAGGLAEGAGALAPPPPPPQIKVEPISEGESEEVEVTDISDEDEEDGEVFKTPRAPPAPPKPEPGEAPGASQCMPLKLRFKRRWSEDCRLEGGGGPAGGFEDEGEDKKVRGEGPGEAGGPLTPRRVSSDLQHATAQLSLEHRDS
How it was run: (§1)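 Yeast served to express human transcription factors as GST fusions, which were then captured on glutathione beads and labelled with DNA barcodes. Pooled with a tag-only sample, they were incubated with 200 nmole of a 16-mer random double-stranded DNA library for 30 min at room temperature in Tris/NaCl/DTT/glycerol buffer, washed, crosslinked with 0.1% formaldehyde, ligated by proximity, amplified by PCR and sequenced. Dividing each hexamer's read frequency for a factor by its frequency for the tag-only sample gives the binding signal.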

ETV3L = molecular target: T2, ETV3L (Homo sapiens, UniProt Q6ZN32 1-361)
T2 sequence: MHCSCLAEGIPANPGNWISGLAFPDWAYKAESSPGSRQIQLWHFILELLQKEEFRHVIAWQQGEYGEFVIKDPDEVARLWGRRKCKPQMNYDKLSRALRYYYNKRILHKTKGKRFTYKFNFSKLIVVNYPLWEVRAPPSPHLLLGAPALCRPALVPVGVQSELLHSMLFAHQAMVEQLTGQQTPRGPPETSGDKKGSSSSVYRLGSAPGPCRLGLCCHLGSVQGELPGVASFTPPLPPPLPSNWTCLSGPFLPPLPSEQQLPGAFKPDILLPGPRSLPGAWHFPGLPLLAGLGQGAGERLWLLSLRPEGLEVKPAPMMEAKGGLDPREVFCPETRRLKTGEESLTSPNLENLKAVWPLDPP
How it was run: as §1

ETS2 = molecular target: T3, ETS2 (Homo sapiens, UniProt P15036 1-469)
T3 sequence: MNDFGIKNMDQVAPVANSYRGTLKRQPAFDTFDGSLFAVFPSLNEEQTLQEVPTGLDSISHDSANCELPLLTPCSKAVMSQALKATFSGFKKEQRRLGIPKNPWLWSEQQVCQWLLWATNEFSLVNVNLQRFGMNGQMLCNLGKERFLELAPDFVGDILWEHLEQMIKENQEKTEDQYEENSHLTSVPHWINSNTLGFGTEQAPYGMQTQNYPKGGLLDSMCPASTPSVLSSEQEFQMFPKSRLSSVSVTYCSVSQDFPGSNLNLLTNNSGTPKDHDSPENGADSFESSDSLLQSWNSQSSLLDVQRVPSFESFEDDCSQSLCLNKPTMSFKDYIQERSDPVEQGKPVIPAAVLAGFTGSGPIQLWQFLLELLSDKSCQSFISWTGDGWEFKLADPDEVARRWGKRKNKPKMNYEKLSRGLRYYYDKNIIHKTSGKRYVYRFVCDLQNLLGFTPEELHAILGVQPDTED
How it was run: as §1

SPDEF = molecular target: T4, SPDEF (Homo sapiens, UniProt O95238 1-335)
T4 sequence: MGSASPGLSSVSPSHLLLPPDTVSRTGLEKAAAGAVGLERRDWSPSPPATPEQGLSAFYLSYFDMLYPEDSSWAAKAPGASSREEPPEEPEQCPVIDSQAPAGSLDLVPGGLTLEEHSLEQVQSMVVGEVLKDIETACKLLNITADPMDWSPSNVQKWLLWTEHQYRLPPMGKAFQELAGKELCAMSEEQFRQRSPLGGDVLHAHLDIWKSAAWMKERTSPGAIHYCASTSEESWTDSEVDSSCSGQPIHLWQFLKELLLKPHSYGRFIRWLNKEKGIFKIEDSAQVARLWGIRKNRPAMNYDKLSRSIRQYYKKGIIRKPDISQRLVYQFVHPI
How it was run: as §1

ETV7 = molecular target: T5, ETV7 (Homo sapiens, UniProt Q9Y603 1-341)
T5 sequence: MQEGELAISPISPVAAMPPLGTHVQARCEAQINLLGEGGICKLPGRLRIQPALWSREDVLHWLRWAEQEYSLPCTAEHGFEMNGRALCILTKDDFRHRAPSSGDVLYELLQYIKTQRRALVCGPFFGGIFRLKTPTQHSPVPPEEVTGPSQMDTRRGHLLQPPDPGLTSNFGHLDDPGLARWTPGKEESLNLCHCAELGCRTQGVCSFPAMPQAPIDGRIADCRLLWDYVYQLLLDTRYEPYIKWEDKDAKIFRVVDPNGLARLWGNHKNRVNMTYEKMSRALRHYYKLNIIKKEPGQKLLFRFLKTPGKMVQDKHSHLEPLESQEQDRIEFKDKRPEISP
How it was run: as §1

ELF5 = molecular target: T6, ELF5 (Homo sapiens, UniProt Q9UKW6-2 1-255)
T6 sequence: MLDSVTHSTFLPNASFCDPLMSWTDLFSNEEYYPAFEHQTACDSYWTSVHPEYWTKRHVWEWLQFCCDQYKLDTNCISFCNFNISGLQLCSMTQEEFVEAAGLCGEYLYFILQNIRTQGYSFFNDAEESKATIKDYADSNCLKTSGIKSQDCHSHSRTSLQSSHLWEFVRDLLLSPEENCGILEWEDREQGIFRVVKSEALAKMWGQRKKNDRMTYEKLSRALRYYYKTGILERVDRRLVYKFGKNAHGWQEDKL
How it was run: as §1

ETV3 = molecular target: T7, ETV3 (Homo sapiens, UniProt P41162-2 1-143)
T7 sequence: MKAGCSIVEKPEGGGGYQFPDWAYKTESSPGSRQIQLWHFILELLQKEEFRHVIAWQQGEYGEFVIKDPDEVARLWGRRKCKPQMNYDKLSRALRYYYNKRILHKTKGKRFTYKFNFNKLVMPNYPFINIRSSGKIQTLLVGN
How it was run: as §1

ETV6 = ETV6 (Homo sapiens, UniProt P41212 1-452)
How it was run: as §1

Chain of ETV6 (P41212 whole entry): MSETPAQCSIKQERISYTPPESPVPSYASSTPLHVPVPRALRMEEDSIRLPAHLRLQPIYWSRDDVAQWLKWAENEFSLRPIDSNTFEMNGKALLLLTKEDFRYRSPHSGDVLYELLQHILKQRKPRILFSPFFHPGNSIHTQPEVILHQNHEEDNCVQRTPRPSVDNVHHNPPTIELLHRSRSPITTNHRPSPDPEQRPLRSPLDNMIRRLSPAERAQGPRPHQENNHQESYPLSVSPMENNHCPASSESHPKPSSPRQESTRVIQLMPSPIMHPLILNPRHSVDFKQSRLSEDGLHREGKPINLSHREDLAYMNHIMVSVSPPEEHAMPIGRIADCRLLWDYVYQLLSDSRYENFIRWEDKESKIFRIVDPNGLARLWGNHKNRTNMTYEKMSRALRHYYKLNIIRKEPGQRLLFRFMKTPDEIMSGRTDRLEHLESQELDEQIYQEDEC

Row | Sequence | binding signal (ERF) | binding signal (ETV3L) | binding signal (ETS2) | binding signal (SPDEF) | binding signal (ETV7) | binding signal (ELF5) | binding signal (ETV3) | binding signal (ETV6)
1 | CCCTCA | 1.18 fold enrichment (6-mer frequency, TF over GST control) | 1.18 fold enrichment (6-mer frequency, TF over GST control) | 1.14 fold enrichment (6-mer frequency, TF over GST control) | 1.2 fold enrichment (6-mer frequency, TF over GST control) | 1.07 fold enrichment (6-mer frequency, TF over GST control) | 1.14 fold enrichment (6-mer frequency, TF over GST control) | 1.12 fold enrichment (6-mer frequency, TF over GST control) | 1.09 fold enrichment (6-mer frequency, TF over GST control)
2 | GTCACA | 1.11 fold enrichment (6-mer frequency, TF over GST control) | 1.08 fold enrichment (6-mer frequency, TF over GST control) | 1.14 fold enrichment (6-mer frequency, TF over GST control) | 1.08 fold enrichment (6-mer frequency, TF over GST control) | 1.09 fold enrichment (6-mer frequency, TF over GST control) | 1.06 fold enrichment (6-mer frequency, TF over GST control) | 1.01 fold enrichment (6-mer frequency, TF over GST control) | 1.06 fold enrichment (6-mer frequency, TF over GST control)
3 | CTTACC | 1.19 fold enrichment (6-mer frequency, TF over GST control) | 1.16 fold enrichment (6-mer frequency, TF over GST control) | 1.29 fold enrichment (6-mer frequency, TF over GST control) | 1.39 fold enrichment (6-mer frequency, TF over GST control) | 1.29 fold enrichment (6-mer frequency, TF over GST control) | 1.39 fold enrichment (6-mer frequency, TF over GST control) | 1.22 fold enrichment (6-mer frequency, TF over GST control) | 1.19 fold enrichment (6-mer frequency, TF over GST control)
4 | GTCCCC | 1.23 fold enrichment (6-mer frequency, TF over GST control) | 1.15 fold enrichment (6-mer frequency, TF over GST control) | 1.15 fold enrichment (6-mer frequency, TF over GST control) | 1.14 fold enrichment (6-mer frequency, TF over GST control) | 1.27 fold enrichment (6-mer frequency, TF over GST control) | 1.13 fold enrichment (6-mer frequency, TF over GST control) | 1.14 fold enrichment (6-mer frequency, TF over GST control) | 1.24 fold enrichment (6-mer frequency, TF over GST control)
5 | TGCAAC | 1.31 fold enrichment (6-mer frequency, TF over GST control) | 1.28 fold enrichment (6-mer frequency, TF over GST control) | 1.28 fold enrichment (6-mer frequency, TF over GST control) | 1.37 fold enrichment (6-mer frequency, TF over GST control) | 1.19 fold enrichment (6-mer frequency, TF over GST control) | 1.23 fold enrichment (6-mer frequency, TF over GST control) | 1.32 fold enrichment (6-mer frequency, TF over GST control) | 1.35 fold enrichment (6-mer frequency, TF over GST control)
6 | CTCCAT | 1.37 fold enrichment (6-mer frequency, TF over GST control) | 1.21 fold enrichment (6-mer frequency, TF over GST control) | 1.36 fold enrichment (6-mer frequency, TF over GST control) | 1.39 fold enrichment (6-mer frequency, TF over GST control) | 1.13 fold enrichment (6-mer frequency, TF over GST control) | 1.24 fold enrichment (6-mer frequency, TF over GST control) | 1.27 fold enrichment (6-mer frequency, TF over GST control) | 1.35 fold enrichment (6-mer frequency, TF over GST control)
7 | CCGTCA | 1.08 fold enrichment (6-mer frequency, TF over GST control) | 1.28 fold enrichment (6-mer frequency, TF over GST control) | 1.28 fold enrichment (6-mer frequency, TF over GST control) | 1.38 fold enrichment (6-mer frequency, TF over GST control) | 1.26 fold enrichment (6-mer frequency, TF over GST control) | 1.22 fold enrichment (6-mer frequency, TF over GST control) | 1.19 fold enrichment (6-mer frequency, TF over GST control) | 1.25 fold enrichment (6-mer frequency, TF over GST control)
8 | GTTTAT | 1.17 fold enrichment (6-mer frequency, TF over GST control) | 1.26 fold enrichment (6-mer frequency, TF over GST control) | 1.1 fold enrichment (6-mer frequency, TF over GST control) | 1.11 fold enrichment (6-mer frequency, TF over GST control) | 1.19 fold enrichment (6-mer frequency, TF over GST control) | 1.14 fold enrichment (6-mer frequency, TF over GST control) | 1.1 fold enrichment (6-mer frequency, TF over GST control) | 1.18 fold enrichment (6-mer frequency, TF over GST control)
